# Hit rate of the full screen: of about 16,000 compounds, about 2,600 (16%) were called active. Another 20% or so got no clear call; they are omitted. Not all results are given here. Values without a mark were called inactive. The call rests on the fitted dose curve; in most records, active means well fitted curve in the direction sought with a large enough effect; inconclusive means small, poorly fitted or top-dose-only effect, or effect the other way; inactive means no such curve, though single readings can be large or run the other way. Peptide text beside a SMILES is read from it. * marks the point of attachment. PhAc = O=C(Cc1ccccc1)*; OBn = c1ccc(CO*)cc1
# Molecular target: Cytochrome P450 2D6 (Homo sapiens) (UniProt P10635)
# Experiment: Cytochrome panel assay with activity outcomes
# Details: recombinant CYP, pro-luciferin dealkylation, luminescence, p450-cyp2d6; series mostly up to 57.1 µM
# On the % scale 0 is the no-effect control and ±100 the full control effect.
# Cytochrome P450 2D6 (Homo sapiens), sequence (P10635 whole entry, looked up): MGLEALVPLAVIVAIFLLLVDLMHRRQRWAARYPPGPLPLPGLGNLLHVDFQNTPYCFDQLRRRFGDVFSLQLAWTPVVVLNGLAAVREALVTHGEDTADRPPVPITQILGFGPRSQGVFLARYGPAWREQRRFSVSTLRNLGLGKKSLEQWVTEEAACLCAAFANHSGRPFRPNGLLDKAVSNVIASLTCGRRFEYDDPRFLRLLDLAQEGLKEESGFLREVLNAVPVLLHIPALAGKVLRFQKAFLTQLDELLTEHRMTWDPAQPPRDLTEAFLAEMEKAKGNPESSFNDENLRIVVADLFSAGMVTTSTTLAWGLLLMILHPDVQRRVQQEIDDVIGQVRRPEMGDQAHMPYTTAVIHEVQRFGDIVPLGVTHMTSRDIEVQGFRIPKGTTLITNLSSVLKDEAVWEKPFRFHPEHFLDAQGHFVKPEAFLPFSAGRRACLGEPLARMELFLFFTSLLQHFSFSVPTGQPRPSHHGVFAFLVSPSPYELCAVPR
Compound,AC50,"activity, negative = inhibition"
c1ccc2cc(C3=NCCN3)ncc2c1,inactive,
C[C@@H](CC(=O)O)[C@@H](N)C(=O)O,inactive,
COc1ccc(Nc2cc(C(=O)NCCCN3CCN(C)CC3)c3ccccc3n2)cc1,inactive,
CC12CCC(C(=O)Nc3ncc([N+](=O)[O-])s3)(OC1=O)C2(C)C (stereo not given),inactive,
NNC(=O)c1nn(-c2ccc(Cl)cc2)ccc1=O,inactive,
O=C(CNC(=O)Cc1ccccc1)NCC(=O)OCc1ccccc1 (PhAc-Gly-Gly-OBn),inactive,
CCc1cc2c(Sc3nc4ccccc4s3)ncnc2s1,inactive,
CN(C)CCn1c(CO)nc2c1c(=O)n(C)c(=O)n2C,,-1.53% [at 11.4 µM]
COCCNc1ncncc1-c1c(C)noc1C,inactive,
C/C(CC(=O)NCc1ccco1)=N\NC(=O)Cc1ccccc1,inactive,
CN1CCc2cccc3c2[C@H]1Cc1ccc(O)c(O)c1-3,12.6 µM (active),
CNc1nc(-c2ccc(N(C)C)cc2)nc2ccccc12,12.6 µM (active),
COCCn1c(C)cc(C2=NNC(=Nc3ccc(F)cc3)SC2)c1C,7.94 µM (active),
C[C@@](N)(Cc1ccc(O)cc1)C(=O)O,inactive,
Cc1cccc(C)c1NC(=O)[C@H](C)N,,-0.835% [at 25.6 µM]
Cc1ccc(-c2csc(NC(=S)NC(=O)/C=C/c3ccco3)n2)cc1,inactive,
COc1ccc(CNc2ncnc3ccc(-c4ccccc4CN(C)C)cc23)c(OC)c1,1.26 µM (active),
Cc1cc(C)c(S(=O)(=O)NCC2CCC(C(=O)NCc3ccc4c(c3)OCO4)CC2)c(C)c1 (stereo not given),12.6 µM (active),
OCCNCCCOc1cccc(Cl)c1Cl,0.158 µM (active),
CC1CCC(C(=O)O)([C@H](Br)C(=O)O)CC1 (stereo not given in full),,-1.57% [at 11.4 µM]
Cc1ccc(S(=O)(=O)N(CC(=O)N2CCN(c3ccc(F)cc3)CC2)C2CCCCC2)cc1,inactive,
O=C(/C=C/c1ccccc1Cl)NCCN1CCOCC1,inactive,
CCNCCCNCCCNCCCNCC,inactive,
CC1=C(C(=O)NCCN2CCN(C)CC2)C2(CCC(C)CC2)OC1=O (stereo not given),inactive,
CN(Cc1ccco1)c1ncnc2ccc(-c3cccc(NS(C)(=O)=O)c3)cc12,20 µM (active),

Compound,AC50,"activity, negative = inhibition"
CC[C@H]1C2=C3C(CC[C@H]4C(OCc5ccc(F)cc5C(F)(F)F)OC[C@](C)([C@@H]34)N(C(=O)OC(C)(C)C)C2)C(COC(C)=O)C1COC(C)=O (stereo not given in full),inactive,
CCc1cccc(C)c1NC(=O)CSc1nc2ccc(N3C(=O)c4ccccc4C3=O)cc2s1,inactive,
O=P(O)(O)CCP(=O)(c1ccccc1)c1ccccc1,inactive,
O=C(c1ccco1)N1CCC2(CC1)CN(Cc1cc(C(F)(F)F)cc(C(F)(F)F)c1)C2,6.31 µM (active),
C#CCN(C)Cc1ccccc1,inactive,
COc1ccc2oc(=O)c(C(=O)Oc3ccc(NC(C)=O)cc3)cc2c1,inactive,
Cc1ccc(NC(=O)C2C3CCCC2C3c2ccccc2)cc1C (stereo not given),inactive,
CO/N=C(\C)CCN1CCCc2nc(C)c(C)cc21,3.98 µM (active),
CNc1cc(N2CCCCCC2)ccc1[N+](=O)[O-],inactive,
CCc1nc(N2CCC3(CC2)OCCO3)c2nnn(Cc3ccccc3Cl)c2n1,inactive,
CCS(=O)(=O)N1CCC(C(=O)NCCCOC)CC1,inactive,
Cn1c(SCC(=O)c2ccc3c(c2)Cc2ccccc2-3)nnc1-c1ccccc1,inactive,
COc1cccc(-c2ccc3ncnc(N(C)C)c3c2)c1,10 µM (active),
CNc1nc(-c2cccc(NS(C)(=O)=O)c2)nc2ccccc12,inactive,
CCOC(=O)/C(C#N)=C\N(C)C,inactive,
COc1ccc(Oc2ncc3nc(-c4ccc(F)cc4)c(=O)n(Cc4cccs4)c3n2)cc1,inactive,
CC(=O)Nc1ccc(NC(=O)CSc2ncnn2-c2ccccc2)cc1,inactive,
CC(/C=N\NC(=O)Cn1c(C)nc2ccccc21)=C\c1ccccc1,inactive,
CN1CCN(c2ccnc(-c3ccc(N(C)C)cc3)n2)CC1,inactive,
CCCC(=O)NC(Nc1ccccc1F)C(Cl)(Cl)Cl (stereo not given),inactive,
CCS(=O)(=O)NCCc1cc2ccc(C)cc2[nH]c1=O,inactive,
Cc1sc2ncnc(OCC(=O)NC(C)C)c2c1C,inactive,
CC(C)(CO)[C@H](O)C(=O)NCCCO,inactive,
CC(C)(C)c1ccc(O)c(CN(Cc2cc(C(C)(C)C)ccc2O)C2CCCCC2)c1,0.501 µM (active),
COc1ccccc1-c1c(C(F)(F)F)oc2cc(OC(=O)c3cccc([N+](=O)[O-])c3C)ccc2c1=O,inactive,
